Source: PubChem BioAssay (Tox21)
Results filed as inconclusive are left out. The source made the active and inactive calls. Unless noted, calls come from the whole dose curve.

Key:
[1] = target: Peroxisome proliferator-activated receptor delta (Homo sapiens) (UniProt Q03181); assay: qHTS assay to identify small molecule agonists of the peroxisome proliferator-activated receptor delta (PPARd) signaling pathway (AID 743212); note: % is set by controls: 0 for no effect and ±100 for the full control effect
Outline: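 HEK293H PPARd-bla cells; 5 h preincubation 37 C/5% CO2; compound (DMSO) 37 C; LiveBLAzer B/G FRET substrate 2 h RT; fluorescence intensity.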

[2] = target: Peroxisome proliferator-activated receptor delta (Homo sapiens) (UniProt Q03181); assay: qHTS assay to identify small molecule antagonists of the peroxisome proliferator-activated receptor delta (PPARd) signaling pathway (AID 743215; active = well fitted inhibition curve with a large enough effect in the signal ratio in the repeat runs, not every such curve was filed as active; the % refers to the signal ratio;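 note: cells stimulated with agonist L165041 at 300 nM final during compound exposure; series mostly up to about 62 µM; % is set by controls: 0 for no effect and ±100 for the full control effect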)
Outline: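 Read-out is beta-lactamase FRET fluorescence, measured 2 h after substrate addition at room temperature. Beforehand, UAS-bla HEK293H cells carrying the PPARd reporter were exposed to compounds with L165041 at 300 nM final for 17 h at 37 C.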

[3] = target: Bile acid receptor (Homo sapiens) (UniProt Q96RI1); assay: qHTS assay to identify small molecule antagonists of the farnesoid-X-receptor (FXR) signaling pathway (AID 743217; active = well fitted inhibition curve with a large enough effect in the signal ratio in the repeat runs, not every such curve was filed as active; the % refers to the signal ratio; note: % is set by controls: 0 for no effect and ±100 for the full control effect)
Outline: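 HEK 293T FXR-UAS-bla, 5000 cells/well; compound + CDCA 50 uM final; 16 h, 37 °C; B/G FRET substrate 2 h RT; fluorescence.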

[4] = qHTS assay to identify small molecule agonists of the farnesoid-X-receptor (FXR) signaling pathway - cell viability counter screen (AID 743218; active = well fitted curve in the direction sought with a large enough effect in the repeat runs; an effect the other way counts as inactive or inconclusive; note: % is set by controls: 0 for no effect and ±100 for the full control effect; nearly all actives have a fitted effect of over 45% in size)
Outline: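 HEK 293T FXR-bla cells; 5 h pre-incubation, 16 h compound exposure at 37 C; LiveBLAzer substrate 2 h RT, then CellTiter-Glo 30 min RT, luminescence.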

[5] = target: Bile acid receptor (Homo sapiens) (UniProt Q96RI1); assay: qHTS assay to identify small molecule agonists of the farnesoid-X-receptor (FXR) signaling pathway (AID 743220; active = well fitted activation curve with a large enough effect in the signal ratio in the repeat runs, not every such curve was filed as active; the % refers to the signal ratio; note: % is set by controls: 0 for no effect and ±100 for the full control effect)
Outline: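 Beta-lactamase reporter under UAS control in GeneBLAzer FXR HEK 293T cells (5000/well) measured with LiveBLAzer FRET substrate after 2 h at room temperature. Compound exposure lasted 16 h at 37C.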

[6] = qHTS assay to identify small molecule antagonists of the farnesoid-X-receptor (FXR) signaling pathway - cell viability counter screen (AID 743221; active = well fitted cell-killing curve with a large enough effect in the repeat runs, not every such curve was filed as active; note: % is set by controls: 0 for no effect and ±100 for the full control effect; nearly all actives have a fitted effect of over 50% in size)
Outline: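 Cytotoxicity is taken from ATP luminescence (CellTiter-Glo, 30 min, room temperature) in FXR-bla HEK 293T cells previously incubated 16 h at 37 C with compound and chenodeoxycholic acid at 50 uM final.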

[7] = target: Vitamin D3 receptor (Homo sapiens) (UniProt P11473); assay: qHTS assay to identify small molecule agonists of the vitamin D receptor (VDR) signaling pathway (AID 743222); note: % is set by controls: 0 for no effect and ±100 for the full control effect
Outline: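 VDR-bla cells, 2,000/well; 4 h preincubation 37C; cpd (DMSO) 16 h; LiveBLAzer B/G substrate 2 h RT; fluorescence intensity read.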

[8] = target: Vitamin D3 receptor (Homo sapiens) (UniProt P11473); assay: qHTS assay to identify small molecule antagonists of the vitamin D receptor (VDR) signaling pathway (AID 743223; active = well fitted inhibition curve with a large enough effect in the signal ratio in the repeat runs, not every such curve was filed as active; the % refers to the signal ratio; note: % is set by controls: 0 for no effect and ±100 for the full control effect)
Outline: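 Quantitative HTS in VDR-bla reporter cells stimulated with 1alpha,25-dihydroxyvitamin D3, 3 nM final. Compound exposure 16 h, 37C, 5% CO2. Read-out: beta-lactamase FRET substrate fluorescence, 2 h RT.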

[9] = qHTS assay to identify small molecule agonists of the vitamin D receptor (VDR) signaling pathway - cell viability counter screen (AID 743224; active = well fitted curve in the direction sought with a large enough effect in the repeat runs; an effect the other way counts as inactive or inconclusive; note: series mostly up to about 63 µM; % is set by controls: 0 for no effect and ±100 for the full control effect; nearly all actives have a fitted effect of over 50% in size)
Outline: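 Luminescence from CellTiter-Glo, read after 30 min at room temperature, reports viability of VDR-bla cells treated with compounds for 16 h at 37C in the wells used for the beta-lactamase FRET read.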

[10] = qHTS assay to identify small molecule antagonists of the vitamin D receptor (VDR) signaling pathway - cell viability counter screen (AID 743225; active = well fitted curve in the direction sought with a large enough effect in the repeat runs; an effect the other way counts as inactive or inconclusive; note: % is set by controls: 0 for no effect and ±100 for the full control effect; nearly all actives have a fitted effect of over 50% in size)
Outline: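 Same-well multiplex: following 16 h treatment of HEK 293T cells carrying a UAS-driven beta-lactamase reporter with compound and agonist (3 nM final), and a 2 h FRET substrate step, CellTiter-Glo was added and luminescence read after 30 min.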

[11] = qHTS assay to identify small molecule agonists of the NFkB signaling pathway (AID 1159509; active = well fitted curve in the direction sought with a large enough effect in the signal ratio in the repeat runs, not every such curve was filed as active; the % refers to the signal ratio)
Outline: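 NFkB-bla ME-180 cells carry a beta-lactamase reporter under an NF-kB response element. They were plated overnight, then exposed to compounds for 5 h at 37 C. Read-out is LiveBLAzer FRET after 1.5 hr at room temperature (405 nm excitation; 460/530 nm emission).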

[12] = qHTS assay to identify small molecule agonists of the NFkB signaling pathway - cell viability counter screen (AID 1159515); note: series mostly up to about 61 µM; % is set by controls: 0 for no effect and ±100 for the full control effect; nearly all actives have a fitted effect of over 55% in size
Outline: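 Luminescence from CellTiter-Glo (30 min, room temperature) gives viability, measured in the same wells as the beta-lactamase reporter read. Cells were NFkB-bla ME-180, 2,000 per well, treated 5 hr with compounds.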

[13] = qHTS assay to identify small molecule agonists of the endoplasmic reticulum stress response signaling pathway (AID 1159516; active = well fitted activation curve with a large enough effect in the signal ratio in the repeat runs, not every such curve was filed as active; the % refers to the signal ratio; note: % is set by controls: 0 for no effect and ±100 for the full control effect)
Outline: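 Read-out is beta-lactamase cleavage of a FRET substrate (405 nm excitation; 460 and 530 nm emissions) in ESRE-bla HeLa cells after a 5 hr compound exposure at 37 C. Substrate incubation ran 2 hr at room temperature.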

[14] = qHTS assay to identify small molecule agonists of the endoplasmic reticulum stress response signaling pathway - cell viability counter screen (AID 1159517);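 note: HeLa cells carrying an ER stress response element beta-lactamase reporter; series mostly up to about 61 µM; % is set by controls: 0 for no effect and ±100 for the full control effect; nearly all actives have a fitted effect of over 50% in size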
Outline: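 HeLa cells carrying an ESRE-driven beta-lactamase reporter receive compound for 5 hr at 37 C. Cell viability is then gauged with CellTiter-Glo by luminescence, 30 min at room temperature.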

[15] = qHTS assay to identify small molecule antagonists of the retinoid-related orphan receptor gamma (ROR-gamma) signaling pathway - cell viability counter screen (AID 1159520; active = well fitted curve in the direction sought with a large enough effect in the repeat runs; an effect the other way counts as inactive or inconclusive)
Outline: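 Cytotoxicity was read from cellular ATP (CellTiter-Glo luminescence) after 16 hr at 37 C with 1 uM doxycycline induction. The inducer was added 2 hr after compound transfer to Tet-on ROR gamma CHO cells.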

[16] = qHTS assay to identify small molecule agonists of the AP-1 signaling pathway - cell viability counter screen (AID 1159525); note: nearly all actives have a fitted effect of over 55% in size
Outline: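 Luminescent ATP readout (Cell Titer Glo, 30 min RT), normalised to DMSO and tetra n-octyl ammonium bromide controls. Cells were ME-180 AP-1-bla in 0.5% dialyzed FBS Opti-MEM, with a 5 h, 37 °C compound exposure.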

[17] = qHTS assay to identify small molecule agonists of the AP-1 signaling pathway (AID 1159526); note: % is set by controls: 0 for no effect and ±100 for the full control effect
[18] = target: Retinoic acid receptor RXR-alpha (Homo sapiens) (UniProt P19793); assay: qHTS assay to identify small molecule agonists of the RXR signaling pathway (AID 1159527); note: % is set by controls: 0 for no effect and ±100 for the full control effect; nearly all actives have a fitted effect of over 35% in size
Outline: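 Compounds in DMSO were added to RXR-alpha-UAS-bla HEK 293T cells kept in 2% charcoal-stripped serum, and incubated 16 hr at 37 C with 5% CO2. Reporter signal came from a 2 hr B/G FRET substrate step.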

[19] = target: Nuclear receptor ROR-gamma (Homo sapiens) (UniProt P51449); assay: qHTS assay to identify small molecule antagonists of the retinoid-related orphan receptor gamma (ROR-gamma) signaling pathway (AID 1159521; active = well fitted curve in the direction sought with a large enough effect in the repeat runs; an effect the other way counts as inactive or inconclusive)
Outline: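 Inducible-expression reporter assay: doxycycline (1 uM final) switched on RORγ in CHO cells bearing a ROR response element-luciferase construct, with test compounds present from 2 h beforehand. Decreased luminescence after 16 h defined antagonist activity.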

[20] = qHTS assay to identify small molecule antagonists of the peroxisome proliferator-activated receptor delta (PPARd) signaling pathway - cell viability counter screen (AID 743213; active = well fitted curve in the direction sought with a large enough effect in the repeat runs; an effect the other way counts as inactive or inconclusive)
Outline: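 PPARd-bla HEK293H cells (3000/well) got compound plus 300 nM L165041 agonist for 17 h at 37 C. Viability in the same wells came from CellTiter-Glo luminescence after 30 min at room temperature.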

Sequence of Peroxisome proliferator-activated receptor delta (Homo sapiens) (Q03181 whole entry, looked up): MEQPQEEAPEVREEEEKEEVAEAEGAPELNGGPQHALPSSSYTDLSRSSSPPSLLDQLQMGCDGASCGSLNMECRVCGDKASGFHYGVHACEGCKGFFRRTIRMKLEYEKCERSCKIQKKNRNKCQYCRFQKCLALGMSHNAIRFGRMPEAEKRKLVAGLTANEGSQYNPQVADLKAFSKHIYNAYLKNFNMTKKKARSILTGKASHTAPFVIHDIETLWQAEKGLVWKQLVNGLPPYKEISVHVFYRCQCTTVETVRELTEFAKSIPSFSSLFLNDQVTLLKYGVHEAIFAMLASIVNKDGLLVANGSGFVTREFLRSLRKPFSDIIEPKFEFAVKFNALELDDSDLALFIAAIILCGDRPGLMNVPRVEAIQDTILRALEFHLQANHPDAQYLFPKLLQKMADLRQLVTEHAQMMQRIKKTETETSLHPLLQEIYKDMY
Sequence of Retinoic acid receptor RXR-alpha (Homo sapiens) (P19793 whole entry, looked up): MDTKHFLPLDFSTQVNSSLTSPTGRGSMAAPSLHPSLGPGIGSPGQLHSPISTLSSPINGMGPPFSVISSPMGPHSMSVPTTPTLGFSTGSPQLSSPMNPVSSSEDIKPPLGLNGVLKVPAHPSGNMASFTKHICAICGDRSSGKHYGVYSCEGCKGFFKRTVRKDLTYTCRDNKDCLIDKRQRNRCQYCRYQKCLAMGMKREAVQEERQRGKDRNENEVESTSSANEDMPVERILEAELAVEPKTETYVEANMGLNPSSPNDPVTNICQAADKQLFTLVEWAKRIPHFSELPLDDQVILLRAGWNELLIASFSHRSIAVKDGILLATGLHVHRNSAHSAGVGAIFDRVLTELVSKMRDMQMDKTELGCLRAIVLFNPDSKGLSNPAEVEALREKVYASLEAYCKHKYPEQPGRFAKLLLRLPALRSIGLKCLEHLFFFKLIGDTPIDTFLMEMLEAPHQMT
Sequence of Bile acid receptor (Homo sapiens) (Q96RI1 whole entry, looked up): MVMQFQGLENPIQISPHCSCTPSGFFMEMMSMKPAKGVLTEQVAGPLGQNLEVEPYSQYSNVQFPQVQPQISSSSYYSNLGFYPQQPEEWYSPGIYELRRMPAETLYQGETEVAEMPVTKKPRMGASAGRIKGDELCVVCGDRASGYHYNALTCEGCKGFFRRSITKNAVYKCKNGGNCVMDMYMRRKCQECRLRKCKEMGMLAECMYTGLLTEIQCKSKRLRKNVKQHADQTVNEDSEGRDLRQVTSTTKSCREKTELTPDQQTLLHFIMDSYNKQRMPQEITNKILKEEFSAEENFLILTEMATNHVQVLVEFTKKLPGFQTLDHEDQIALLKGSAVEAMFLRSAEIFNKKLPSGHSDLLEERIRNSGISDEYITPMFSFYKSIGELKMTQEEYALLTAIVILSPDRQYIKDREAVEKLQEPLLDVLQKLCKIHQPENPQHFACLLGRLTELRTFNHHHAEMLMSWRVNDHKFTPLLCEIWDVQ
Sequence of Vitamin D3 receptor (Homo sapiens) (P11473 whole entry, looked up): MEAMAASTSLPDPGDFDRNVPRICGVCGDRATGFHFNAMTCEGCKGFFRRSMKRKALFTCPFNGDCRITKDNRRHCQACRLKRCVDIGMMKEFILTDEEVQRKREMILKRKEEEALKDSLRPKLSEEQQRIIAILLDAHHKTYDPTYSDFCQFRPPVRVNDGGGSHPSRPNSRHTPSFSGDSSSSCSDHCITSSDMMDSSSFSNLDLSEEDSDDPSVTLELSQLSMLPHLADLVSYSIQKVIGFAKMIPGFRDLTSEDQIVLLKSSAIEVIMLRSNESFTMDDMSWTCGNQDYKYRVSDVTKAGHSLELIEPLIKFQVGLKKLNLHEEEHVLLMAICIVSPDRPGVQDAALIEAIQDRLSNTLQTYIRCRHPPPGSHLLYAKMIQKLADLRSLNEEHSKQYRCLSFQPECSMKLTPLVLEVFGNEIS

C=C(C)C(=O)OC1CC(C)CC(C)(C)C1 (stereo not given)
inactive: outcome [1] | outcome [2] | outcome [3] | Potency [4] | outcome [5] | outcome [6] | outcome [7] | outcome [8] | outcome [9] | outcome [10] | outcome [11] | outcome [12] | outcome [13] | outcome [14] | outcome [15] | outcome [16] | outcome [17] | Potency [18]

C=CCCCCCCCCCCC
inactive: ratio activity, negative = inhibition [2] 0.24% [at 6.26 µM] | viability change, negative = cytotoxic [4] 33.3% [at 5.95 µM] | activity change, negative = cytotoxicity [6] 11.4% [at 5.95 µM] | activation [7] -2.3% [at 6.01 µM] | activity change, negative = inhibition [8] 4.12% [at 6.95 µM] | activity change, negative = cytotoxicity [9] -9.89% [at 5.95 µM] | viability change, negative = cytotoxic [10] 5.49% [at 6.95 µM] | activation [11] 0.0657% [at 6.95 µM] | activity, negative = cytotoxic [12] -9.69% [at 6.95 µM] | activation [13] -5.43% [at 6.95 µM] | activity change, negative = cytotoxicity [14] -0.545% [at 6.95 µM] | activity, negative = cytotoxicity [15] 3.91% [at 8.39 µM] | activity change, negative = inhibition [19] -1.42% [at 8.39 µM] | viability change, negative = cytotoxic [16] 9.65% [at 6.97 µM] | activation [17] -2.43% [at 6.97 µM] | activation [18] 6.32% [at 6.98 µM]

COc1ccc(NS(=O)(=O)c2ccc(N)cc2)nn1
inactive: outcome [1] | outcome [20] | outcome [3] | outcome [5] | outcome [6] | outcome [7] | outcome [8] | outcome [9] | outcome [10] | outcome [11] | outcome [12] | outcome [13] | outcome [14] | outcome [15] | outcome [16] | outcome [17] | Potency [18]

CC1(N)CCC(C(C)(C)N)CC1 (stereo not given)
inactive: outcome [1] | outcome [20] | outcome [2] | Potency [4] | outcome [6] | outcome [7] | outcome [8] | outcome [9] | outcome [11] | outcome [12] | outcome [13] | outcome [14] | outcome [15] | outcome [16] | outcome [17] | Potency [18]

O=C(Oc1ccccc1C(=O)O)c1ccccc1O
inactive: outcome [1] | outcome [20] | outcome [2] | outcome [3] | Potency [4] | outcome [5] | outcome [7] | outcome [8] | outcome [9] | outcome [10] | outcome [11] | outcome [12] | outcome [13] | outcome [14] | outcome [15] | outcome [16] | outcome [17] | Potency [18]

Nc1cc(Cl)cc(S(=O)(=O)O)c1O
inactive: outcome [20] | outcome [6] | outcome [8] | outcome [9] | outcome [11] | outcome [12] | outcome [13] | outcome [14] | outcome [15] | outcome [19] | outcome [16] | outcome [17] | Potency [18]

O=C(O)c1ccccc1C(=O)Nc1ccc(S(=O)(=O)Nc2nccs2)cc1
inactive: outcome [20] | outcome [2] | outcome [6] | outcome [7] | outcome [8] | outcome [9] | outcome [10] | outcome [11] | outcome [12] | outcome [13] | outcome [14] | outcome [15] | outcome [19] | outcome [16] | outcome [17]

CC(=O)c1ccc2c(c1)CCCC2
inactive: outcome [20] | outcome [2] | Potency [4] | outcome [7] | outcome [9] | outcome [11] | outcome [12] | outcome [13] | outcome [14] | outcome [15] | outcome [19] | outcome [16] | outcome [17]

CC(C)COC(=O)/C=C/c1ccccc1
inactive: outcome [1] | outcome [20] | outcome [2] | outcome [3] | Potency [4] | outcome [5] | outcome [6] | outcome [7] | outcome [8] | outcome [9] | outcome [10] | outcome [11] | outcome [13] | outcome [14] | outcome [15] | outcome [19] | outcome [16] | outcome [17] | Potency [18]

c1ccc(CNc2ncnc3nc[nH]c23)cc1
inactive: outcome [20] | outcome [3] | Potency [4] | outcome [5] | outcome [7] | outcome [8] | outcome [9] | outcome [10] | outcome [11] | outcome [12] | outcome [14] | outcome [15] | outcome [19] | outcome [16] | outcome [17] | Potency [18]

CCCCCC1CCCC(=O)O1 (stereo not given)
inactive: outcome [1] | outcome [20] | outcome [2] | outcome [3] | Potency [4] | outcome [5] | outcome [7] | outcome [8] | outcome [9] | outcome [10] | outcome [11] | outcome [12] | outcome [15] | outcome [16] | outcome [17] | Potency [18]

C[Si]1(C)N[Si](C)(C)N[Si](C)(C)N1
inactive: outcome [20] | outcome [6] | outcome [9] | outcome [10] | outcome [11] | outcome [12] | outcome [14] | outcome [15] | outcome [19] | outcome [16] | outcome [17] | Potency [18]

CCN(Cc1cccc(S(=O)(=O)O)c1)c1ccccc1
inactive: outcome [20] | outcome [3] | Potency [4] | outcome [5] | outcome [6] | outcome [7] | outcome [8] | outcome [9] | outcome [11] | outcome [12] | outcome [14] | outcome [15] | outcome [19] | outcome [16] | outcome [17] | Potency [18]

C[CH2][Ge]([Cl])([CH2]C)[CH2]C
inactive: outcome [20] | outcome [2] | outcome [3] | Potency [4] | outcome [5] | outcome [6] | outcome [7] | outcome [8] | outcome [9] | outcome [10] | outcome [11] | outcome [12] | outcome [14] | outcome [15] | outcome [19] | outcome [16] | outcome [17] | Potency [18]

O=C(O)CCNC(=O)c1ccccc1
inactive: outcome [1] | outcome [20] | outcome [2] | Potency [4] | outcome [6] | outcome [11] | outcome [12] | outcome [14] | outcome [15] | outcome [16] | outcome [17] | Potency [18]
